A549 viability = Nrf2 qHTS screen for inhibitors: counterscreen for cytotoxicity; 0.16% of 390,000 active; A549 ARE-Fluc cells, CellTiter-Fluor viability, 18-24 h; Potency, µM (top dose mostly 46 µM), for the others: at the highest dose activity change, negative = cytotoxicity, usual class: inhibitors; also: potency is read from the fitted curve at half-maximal effect; % is scaled to controls: 0 for no effect and ±100 for the full control effect
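Cytotoxicity counterscreen: CellTiter-Fluor fluorescence was measured in A549 ARE_Fluc cells after 18-24 h of compound exposure in a concentration series. The subsequent BugLite luminescent read reports ARE-luciferase activity.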
TCR activator = Activators of T cell receptors: qHTS campaign. 330,000 tested, under 10 active. primary human leukocytes, anti-CD3, IL-2 HTRF, 48 h. AID 504894, 2011. Potency, µM (highest dose often 9.22 µM), inactives show at the highest dose activation of IL-2 secretion, usual class: activators; also: % of control where 0% means no effect
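Primary human leukocytes were stimulated with a-CD3 beads plus compounds for 48 hr without co-stimulation; secreted IL-2 was quantified by HTRF using a-IL-2-K (europium cryptate) and a-IL-2-d2, excited at 320nm with acceptor emission read at 665nm.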
Nrf2 activator = qHTS of Nrf2 Activators. AREc32 ARE-luciferase reporter (MCF7-derived line), luminescence, 24 h. Potency, µM (top dose mostly 46.1 µM), for inactives: at the highest dose activation, most hits filed as activators. 0.31% of 410,000 active. AID 624171, 2012; also: potency is read from the fitted curve at half-maximal effect; % of control where 0% means no effect; nearly all actives have a fitted effect of over 65% in size
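AREc32_Fluc, 1000 cells/well, OPTI-MEM + 5% FBS, o/n 37 deg C 5% CO2; 23 nL cpd by pin tool, 24 hr; Steady-Glo 30 min RT, luminescence.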
ClpP mod = qHTS Assay for Activators of ClpP; ATP-dependent Clp protease proteolytic subunit (Bacillus subtilis (strain 168)), P80244; purified B. subtilis ClpP, FRET peptide cleavage, 20 min; Potency, µM (highest dose often 57.5 µM), for the others: at the highest dose activity change, negative = active; 1.9% of 340,000 active; AID 651965, 2013; active = well fitted falling curve with a large enough effect; inconclusive = small, poorly fitted or top-dose-only effect; inactive = no such curve, though single readings can be large or run the other way; also: potency is read from the fitted curve at half-maximal effect; the source files actives as falling curves though it sought activators and does not explain the sign; nearly all actives have a fitted effect of over 65% in size
Target sequence (P80244 whole entry, looked up): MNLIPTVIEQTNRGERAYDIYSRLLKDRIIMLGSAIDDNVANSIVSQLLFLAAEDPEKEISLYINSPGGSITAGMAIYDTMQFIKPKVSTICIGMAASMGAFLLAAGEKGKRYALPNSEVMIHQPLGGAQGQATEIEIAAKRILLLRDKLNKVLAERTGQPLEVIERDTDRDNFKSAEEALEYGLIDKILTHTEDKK
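ClpP 10 microg/mL final, pH 8 Tris/KCl buffer with BSA, glycerol, Tween-20; compound pinned in; FRET-FV substrate; RT 20 min; Ex320/Em430; ΔFRET vs ADEP 5.8 microM, DMSO, no enzyme.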
miR-21 act = qHTS Assay for Modulators of miRNAs and/orActivators of miR-21; HeLa miR-21 FLuc reporter, luciferase, 48 h; Potency, µM (doses to about 38.3 µM), for inactives: at the top dose activity change, positive = activation, usual class: activators; 340,000 tested, under 10 active;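 also: % of control where 0% means no effect; miR-21 action dims this reporter so a rising signal means less miR-21 action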
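Using DMEM plus 10% FBS, HeLa miR-21-FLuc cells are incubated with test compounds (final up to about 40uM) for 48 hours; firefly luciferase signal is then imaged following reagent-mediated lysis.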
Nrf2 block = Nrf2 qHTS screen for inhibitors | A549 ARE-Fluc reporter, luciferase luminescence, 18-24 h | Potency, µM (series often up to 46 µM), without a hit: top-dose activity change, negative = inhibition, hits mostly inhibitors | 2.1% of 360,000 active | AID 504444, 2011; also: potency is read from the fitted curve at half-maximal effect; % is scaled to controls: 0 for no effect and ±100 for the full control effect; nearly all actives have a fitted effect of over 60% in size
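A549 ARE_Fluc cells (5000/well, 5% FBS OPTI-MEM) pre-incubated 2 h, then treated with compounds 18-24 h at 37C/5% CO2 in concentration-response. CellTiter-Fluor viability read first; BugLite luciferase luminescence after 15 min at room temperature gives Nrf2 activity.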
* marks the source's active call; other numbers are inactive results; ? = inconclusive; · = no result given; [ ] = another dose, or the depositor's remark. Only some compounds are listed: those with a hit (about 3.7% of all), similar ones and a draw of the others. Unless noted, calls follow the shape of the dose curve; as a rule, active = well fitted curve in the direction sought with a large enough effect; inconclusive = small, poorly fitted or top-dose-only effect, or another doubt; inactive = no such curve, though single readings can be large; an effect the other way counts as inactive or inconclusive.

SMILES	A549 viability	TCR activator	Nrf2 activator	ClpP mod	miR-21 act	Nrf2 block
COc1ccc(-n2nnc(-c3nc(-c4cccs4)no3)c2N)cc1OC	-0.7%	·	0.2%	-2.0%	-12.5%	?
COc1ccc(-c2oc3ncn4nc(COc5ccccc5)nc4c3c2-c2ccc(OC)cc2)cc1	4.6%	1.6%	0.2%	-43.7%	-6.0%	-11.6%
Cc1ccc(Cl)cc1NC(=O)c1oc2ccc(S(=O)(=O)N(C)C3CCCCC3)cc2c1C	10.7%	·	-1.0%	?	-1.0%	·
CS(=O)(=O)/C=C/c1nc(Nc2cc(F)cc(F)c2)c2ncn(CC(F)F)c2n1	-0.7%	·	·	·	·	7.2%
CCNS(=O)(=O)c1ccc2c3c(cccc13)C(=O)N2	-1.9%	-6.2%	0.1%	31.6µM*	-9.4%	-10.4%
CCOc1ccc(C(=O)Nc2ccc3nc(SCC(=O)N4CCOCC4)sc3c2)cc1	1.8%	·	2.5%	-5.0%	12.3%	?
COC(=O)c1c(NC(=O)c2ccoc2C)sc2c1CCC2	0.0%	3.6%	3.7%	31.6µM*	-13.4%	20.6%
CC(C)C(=O)Nc1cccc(-c2nc3ncccc3o2)c1	5.4%	1.4%	4.5%	3.8%	-18.1%	10.2%
CCOc1ccccc1-c1nc(-c2ccc(C)nc2OC)no1	2.1%	3.2%	3.6%	28.2µM*	-71.1%	?
COCCCNC(=O)C1CCN(C(=O)c2cc3sccc3n2Cc2ccc(Cl)cc2)CC1	-14.7%	·	0.6%	-2.1%	28.0%	?
Cc1cc(C)c(NC(=S)N(CCN(C)C)C(C)c2cccnc2)c(C)c1 (stereo unspecified)	10.6%	-2.1%	-0.1%	15.8µM*	-5.8%	-1.7%
COc1ccc(-c2oc3ncnc(N)c3c2-c2ccccc2)cc1	1.6%	2.8%	-0.1%	35.5µM*	-22.4%	?
CCC(Oc1ccccc1)C(=O)Nc1cc(C)on1 (stereo unspecified)	4.0%	-7.0%	-1.2%	-1.0%	-27.0%	12.6%
CSc1nnc(N2C(=O)C(O)=C(C(=O)c3ccco3)C2c2ccccc2F)s1 (stereo unspecified)	-7.3%	10.0%	14.1µM*	-11.8%	-13.9%	15.0%
Cc1nn(-c2ccc(F)cc2)c(Cl)c1C(=O)OC(C)C(=O)N(C)C1CCCCC1 (stereo unspecified)	-7.1%	5.7%	9.1%	0.0%	·	18.4µM*
Cc1nn(-c2ccccc2)c(Cl)c1C(=O)OC(C)C(=O)NC(=O)NC1CCCCC1 (stereo unspecified)	-12.3%	3.1%	1.6%	-2.1%	2.8%	?
O=C(c1ccccc1)c1ccccn1	3.5%	-2.9%	2.6%	·	0.6%	-3.7%
COc1cc(/C=C2/CCc3ccccc3C2=O)cc(OC)c1OC	-17.2%	-1.7%[46.1 µM]	?	-2.8%	24.7%	14.6µM*
CC1CCN(C(=O)COC(=O)CCCN2C(=O)c3cccc4cccc(c34)C2=O)CC1	3.9%	-1.0%	?	31.6µM*	-8.2%	1.8%
COC(=O)c1cc2oc3ccccc3c2n1CC(=O)Nc1ccc(N(C)C)cc1	-5.3%	·	12.3%	-1.4%	-18.4%	?
CCOC(=O)N1CCC2(CC1)CC(=O)c1c(ccc3oc(C(=O)O)c(C)c13)O2	1.1%	1.8%	-0.5%	35.5µM*	-2.5%	4.7%
CCOC(=O)Cn1c(=NC(=O)c2nc3ccccc3s2)sc2cc(S(N)(=O)=O)ccc21	-16.6%	1.5%[46.1 µM]	2.8%	31.6µM*	-7.3%	-20.5%
COc1cc(/C=N/NC(=O)c2ccc3ccccc3c2)ccc1Oc1ccc([N+](=O)[O-])cn1	2.3%	-7.0%[46.1 µM]	0.3%	·	2.0%	?
Cc1cccc(N2CCN(S(=O)(=O)c3ccc(-c4ccc(=O)[nH]n4)o3)CC2)c1C	?	1.3%	-0.6%	-1.2%	-3.1%	13µM*
CCc1cccc(NC(=O)Cn2c(=O)n3nc(-c4cccc(F)c4)nc3c3ccccc32)c1	-2.9%	·	5.62µM*	-3.0%	-4.8%	·
SMILES	A549 viability	TCR activator	Nrf2 activator	ClpP mod	miR-21 act	Nrf2 block
Cc1cc(S(=O)(=O)C(CNC(=O)c2ccc(OC(C)C)cc2)c2cccs2)ccc1F (stereo unspecified)	0.8%	·	2.2%	-8.9%	15.1%	·
CCN(CC)C(=O)Cn1cc(C(=O)C(=O)NCc2cccs2)c2ccccc21	0.6%	10.6%	-0.2%	0.7%	-4.3%	2.9%
CC1(C)CC(=O)c2cc(C(=O)Nc3ccccc3)c(=O)[nH]c2C1	·	·	·	-23.3%	·	·
Cc1cccn2c(=O)c3cc(C(=O)NC4CCCCC4)c(=N)n(CCN4CCOCC4)c3nc12	-18.4%	-7.1%	3.5%	3.8%	0.6%	-0.8%
O=C(N/N=C/c1ccc([N+](=O)[O-])o1)c1ccc(O)cc1	20.6µM*	0.7%	-2.2%	1.0%	?	20.6µM*
CCOC(=O)c1c(C)nc2sc3c(=O)n(-c4ccc(C(C)=O)cc4)cnc3c2c1-c1ccc(Cl)cc1	-19.4%	7.8%	-0.6%	-19.0%	-4.5%	23.1µM*
COc1cc(NC(=O)CSc2nnnn2Cc2ccccc2)cc(OC)c1	17.2%	-6.5%	1.1%	-2.3%	-5.4%	0.5%
CCOC(=O)/C=C/[C@H]1CC(c2ccccc2)(c2ccccc2)CO1	6.6%	4.8%	12.7%	3.2%	·	28.3%
O=c1c2c(nc3c(-c4ccccc4)c[nH]n13)CCC2	-2.7%	-4.5%	-0.1%	25.1µM*	1.7%	-12.5%
COc1cccc(C(=O)N/N=C/c2ccc(Oc3ccc([N+](=O)[O-])cn3)c(OC)c2)c1	?	-1.0%[46.1 µM]	-0.5%	1.5%	7.5%	23.1µM*
O=C(OCC(=O)N1CCCc2ccccc21)c1ccc(F)c(S(=O)(=O)N2CCOCC2)c1	4.2%	4.1%	0.0%	·	·	-17.6%
C(=N\n1cnc2ccccc21)/c1cccnc1	11.6%	0.5%	2.3%	-1.9%	-38.1%	14.4%
CCN1c2ccccc2-c2nc3ccccc3n2C1c1cccnc1 (stereo unspecified)	-5.2%	-1.1%	3.2%	31.6µM*	-7.5%	-32.9%
COc1ccc2nc(Sc3c([N+](=O)[O-])nc(C)n3Cc3ccccc3)[nH]c2c1	?	6.5%	?	-3.2%	20.4%	13µM*
COc1ccc(/C=N/n2cnn(Cc3ccccc3Cl)c2=S)cc1OC	3.7%	0.1%	1.4%	·	-0.9%	18.4µM*
CCN(CC(=O)Nc1ccccc1C(F)(F)F)C(=O)c1oc2c(Cl)cccc2c1C	4.7%	0.3%	3.3%	35.5µM*	·	-22.7%
Oc1ccc2ccccc2c1N=Nc1ccccc1F	-6.7%	-4.4%	3.55µM*	?	-1.8%	28.2%
CCOc1ccc(-c2nnc(SCC(=O)Nc3cc(C)ccc3OC)o2)cc1	10.0%	·	-0.1%	4.1%	-49.5%	?
COc1ccc(NC(=S)N=Nc2c(O)[nH]c3ccccc23)cc1	?	0.7%	17.7%	2.0%	17.1%	9.2µM*

Source: PubChem BioAssay
